Experimental findings from PubChem BioAssay (NCI) are described below.

Each structure is given as a SMILES string. About 83,000 compounds went through this panel and 20% of them were active in at least one assay; those are over-represented in the sample as a whole.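 Growth was measured after 48 h exposure to one concentration of compound in 96-well plates. Values under 10 count as active.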 The source made the active and inactive calls.

The test concerns DU-145 prostate. In words: NCI-60 one-dose screen, 48 h (100 = growth as untreated, 0 = no growth, -100 = all killed). To be noted: 10 µM unless noted.
Turning to `O=C1COCCN1c1ccc(NCc2cn(C(=O)c3ccc(Cl)cc3)c3ccccc23)cc1`, the growth was 84.2% (inactive).

On to `COc1ccc(-c2cnc3ccccc3n2)cc1`, for which the growth is 106% (inactive). In the case of `CCOC(=O)C1=C(N)Oc2c(sc3c(C)cccc23)C1c1ccc(OC)cc1` (stereo not drawn), the growth was 50.5% (inactive).

For the molecule `FC(F)(F)c1cc(Nc2ccc3c(OCCCN4CCOCC4)cccc3n2)ccc1Cl`, the growth was 55.9% (inactive).

With `COc1cc(C(=O)c2cc(C)c3[nH]c4ccc(O)cc4c3c2C)cc(OC)c1OC`, the growth was -13.4% (active). As for `Cc1ccc(C(=O)N/N=C/c2cccc(Oc3ccccc3)c2)cn1`, the growth is 88.7% (inactive). In the case of `CC(=O)CC(c1cccs1)c1c(-c2ccccc2)[nH]c2ccccc12` (stereo not drawn), the growth was 103% (inactive).

In the case of `NC(=O)C1(Nc2ccc(Br)cc2)CCCC1`, the growth was 119% (inactive). Under `COc1ccc(-c2c(C(=O)NS(C)(=O)=O)n(Cc3cccc(C(F)(F)F)c3)c3ccccc23)cc1` stands 100% (inactive); under `O=C1NC(=O)C(c2ccccc2)(c2ccccc2)N1Cc1cn(-c2c3ccccc3nc3ccccc23)nn1`, 91.2% (inactive); under `CCCCn1c(-c2ccc(C(=O)O/N=C(\N)c3ccc(OC)cc3)cc2)nc(-c2ccccc2)c1-c1ccccc1`, -93.4% (active).

As to `COc1cc(Nc2nc(NCCN)nc3cc[nH]c(=O)c23)cc(OC)c1`, the growth is 65% (inactive). `COc1ccc(-c2[nH]c3ccc(OC)cc3c2/C=C(\C#N)S(=O)(=O)c2ccccc2)cc1`: the growth was 17.3% (inactive). For `COc1ccc(C2=Nn3c(nnc3-c3cc(Cl)cc(Cl)c3Cl)SC2)cc1`, the growth was 6.93% (active). For `COc1ccc(C(=S)N2CCN(c3cccc(C)c3)CC2)cc1OC`, the growth is 90.7% (inactive). Under `COc1cc(CCCO)c(OC)c(OC)c1OC` stands 109% (inactive); under `O=C(Nc1nc2ccc(F)cc2s1)c1cccnc1Nc1ccc(Cl)cc1Cl`, 30% (inactive); under `Cc1cccc2c3c(sc12)C(c1ccc(F)cc1)C(C#N)=C(N)O3` (stereo not drawn), 7.98% (active). Under `BrCCCc1n(Cc2ccc3ccccc3c2)c2ccccc2[n+]1Cc1ccc2ccccc2c1` stands -62.4% (active); under `CCOC(=O)Cn1c(C)c(/C=N/NC(=O)c2cc3c(ccc4ccccc43)o2)c2ccccc21`, 11.2% (inactive); under `CCOC(=O)c1sc2ncc(-c3ccc(OC)cc3)n2c1C`, 105% (inactive). In the case of `O=c1c2cccc(F)c2sc2c(NCCCNCCO)nc3ccccc3c12`, the growth was 23.7% (inactive). Take `CNCCCNc1nc2ccccc2c2c(=O)c3cc(F)ccc3sc12`: the growth is 2.57% (active). Under `CC(=O)OC[C@H]1OC(Sc2sc(C(=O)c3ccc(Cl)cc3)c(N)c2-c2nc3ccccc3s2)[C@H](OC(C)=O)[C@@H](OC(C)=O)[C@@H]1OC(C)=O` (stereo partly drawn) stands 70.7% (inactive); under `OC(c1ccccc1)C(NC(Cc1ccccc1)c1ccccc1)c1ccccc1` (stereo not drawn), 98.7% (inactive). Under `CCOC(=O)c1cn2ncnc(Oc3ccc(NC(=O)NCCN(C)C)c(Cl)c3)c2c1C` stands 86.8% (inactive); under `Cc1nc2ccccc2c(/C=C/c2ccccc2)c1C(=O)/C=C/c1ccc(C(F)(F)F)cc1`, -88.7% (active); under `Cc1[nH]c(C(=O)Nc2ccc(C(=O)NCCN)cc2OC(C)C)c(Cl)c1Cl`, 33.8% (inactive). Regarding `CN1CCN(c2ccc(-c3cnc4c(-c5csc6ccccc56)cnn4c3)cc2)CC1`, the growth was 9.16% (active). As to `c1ccc(-c2nc3sc(-c4ccccc4)cn3n2)cc1`, the growth was 84.4% (inactive). For `COc1c(B(O)O)cc(F)cc1-c1nc2ccc3[nH]ncc3c2c2c1CCCC2`, the growth is 11.1% (inactive). Turning to `CNCCCC12CCC(c3ccccc31)c1ccccc12`, the growth is 103% (inactive). Take `C=C1C(=O)O[C@H]2[C@H]1CC/C(COC(=O)C(C)c1ccc(CC(C)C)cc1)=C\CC[C@@]1(C)O[C@@H]21` (stereo partly drawn): the growth was 47.2% (inactive). Under `CC1=C(C)C(=O)C(Nc2cccc(C(=O)OC(C)(C)C)c2)=C(Br)C1=O` stands 109% (inactive); under `COc1ccc(C2CC(c3ccc(Nc4ccnc5cc(Cl)ccc45)cc3)=NN2C=O)cc1` (stereo not drawn), 73.4% (inactive).

As to `Cc1nc(NC(=O)COc2ccc(/C=C3\Cc4ccc(Cl)cc4C3=O)cc2)sc1C`, the growth is 112% (inactive). For `Cc1ccc2c(-c3cc(-c4ccccc4)nc(N)c3C#N)cc(=O)oc2c1`, the growth is 107% (inactive). For `CN(C)c1ccc(/C=N\Nc2cc(=O)[nH]c3ccc(Cl)cc23)cc1` the value was 123% (inactive).
